The target of assay [1] is Peroxisome proliferator-activated receptor delta (Homo sapiens) (UniProt Q03181). Put plainly: qHTS assay to identify small molecule agonists of the peroxisome proliferator-activated receptor delta (PPARd) signaling pathway (AID 743212; calls by dose curve). The method in brief:
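A PPARd-bla HEK293H line with beta-lactamase under an Upstream Activator Sequence is treated with compounds at 37 C. Substrate loading for 2 h at room temperature precedes the fluorescence measurement.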

A short description of assay [2]: qHTS assay to identify small molecule antagonists of the peroxisome proliferator-activated receptor delta (PPARd) signaling pathway - cell viability counter screen (AID 743213). Note: nearly all actives have a fitted effect of over 50% in size. Note: potency is the fitted concentration of half-maximal effect. An outline of the steps: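 HEK293H PPARd UAS-bla cells, 5 h pre-incubation, compound + L165041 300 nM final, 17 h 37 C; B/G FRET substrate 2 h RT; then CellTiter-Glo 30 min RT, luminescence.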
(In general: qHTS replaces the single test concentration by a dilution series.)

Assay [3] deals with Peroxisome proliferator-activated receptor delta (Homo sapiens) (UniProt Q03181). Put plainly: qHTS assay to identify small molecule antagonists of the peroxisome proliferator-activated receptor delta (PPARd) signaling pathway (AID 743215; active = well fitted inhibition curve with a large enough effect in the signal ratio in the repeat runs, not every such curve was filed as active; the % refers to the signal ratio;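 note: cells stimulated with agonist L165041 at 300 nM final during compound exposure; series mostly up to about 62 µM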). An outline of the steps:
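HEK293H UAS-bla, PPARd; agonist L165041 300 nM final with cpd in DMSO; 37 C 17 h; FRET substrate, RT 2 h; fluorescence intensity.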

Assay [4] is described as follows: qHTS assay to identify small molecule agonists of the farnesoid-X-receptor (FXR) signaling pathway - cell viability counter screen (AID 743218). Note: nearly all actives have a fitted effect of over 45% in size. Note: potency is the fitted concentration of half-maximal effect. The method in brief:
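Parallel cytotoxicity test: compound-treated (16 h, 37 C) HEK 293T FXR-bla reporter cells were lysed with CellTiter-Glo and luminescence recorded.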

Assay [5] in a line: qHTS assay to identify small molecule antagonists of the farnesoid-X-receptor (FXR) signaling pathway - cell viability counter screen (AID 743221; active = well fitted cell-killing curve with a large enough effect in the repeat runs, not every such curve was filed as active; note: nearly all actives have a fitted effect of over 50% in size; note: potency is the fitted concentration of half-maximal effect). An outline of the steps: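 GeneBLAzer FXR-UAS-bla HEK 293T cells, compound plus chenodeoxycholic acid (50 uM final), 16 h at 37 C. CellTiter-Glo added to the same wells after the beta-lactamase read; luminescence read after 30 min at room temperature as viability.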

A short description of assay [6]: qHTS assay to identify small molecule agonists of the vitamin D receptor (VDR) signaling pathway - cell viability counter screen (AID 743224). Note: nearly all actives have a fitted effect of over 50% in size. Note: potency is the fitted concentration of half-maximal effect. An outline of the steps: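 Plated VDR-bla cells (4 h, 37C) received compound, incubated 16 h, then LiveBLAzer substrate 2 h RT; CellTiter-Glo added afterwards, luminescence read at 30 min.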
Assay [7] is described as follows: qHTS assay to identify small molecule antagonists of the vitamin D receptor (VDR) signaling pathway - cell viability counter screen (AID 743225). Note: nearly all actives have a fitted effect of over 50% in size. Note: potency is the fitted concentration of half-maximal effect. The method in brief:
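VDR-UAS-bla HEK 293T cells were plated and incubated 4 h at 37C, then dosed with compound plus 3 nM (final) 1-alpha,25-dihydroxyvitamin D3 for 16 h. After the 2 h beta-lactamase read, viability in the same wells was read as CellTiter-Glo luminescence after 30 min at room temperature.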

The nature of assay [8]: qHTS assay to identify small molecule agonists of the endoplasmic reticulum stress response signaling pathway (AID 1159516; active = well fitted activation curve with a large enough effect in the signal ratio in the repeat runs, not every such curve was filed as active; the % refers to the signal ratio). The method in brief:
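An ESRE-bla HeLa cell assay: compounds were pin-transferred from DMSO onto overnight-plated cells and left 5 hr at 37 C. Substrate was then loaded for 2 hr at room temperature before reading fluorescence at 460 nm and 530 nm.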

The nature of assay [9]: qHTS assay to identify small molecule agonists of the endoplasmic reticulum stress response signaling pathway - cell viability counter screen (AID 1159517; calls by dose curve). The method in brief: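 CellTiter-Glo was added to wells already read for beta-lactamase FRET, and luminescence was recorded 30 min later. Cells: ESRE-bla HeLa, 1,500 per well, compound exposure 5 hr at 37 C.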
Assay [10] is described as follows: qHTS assay to identify small molecule antagonists of the retinoid-related orphan receptor gamma (ROR-gamma) signaling pathway - cell viability counter screen (AID 1159520). Note: nearly all actives have a fitted effect of over 50% in size. Note: potency is the fitted concentration of half-maximal effect. An outline of the steps:
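Tet-on ROR gamma CHO cells (1,000/well) were plated 4 hr, given compounds in DMSO for 2 hr at 37 C, then induced with 1 uM final doxycycline for 16 hr. Viability was read as ATP by CellTiter-Glo luminescence after 30 min.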

Assay [11] concerns the target Nuclear receptor ROR-gamma (Homo sapiens) (UniProt P51449). Briefly: qHTS assay to identify small molecule antagonists of the retinoid-related orphan receptor gamma (ROR-gamma) signaling pathway (AID 1159521; note: nearly all actives have a fitted effect of over 50% in size; note: potency is the fitted concentration of half-maximal effect). An outline of the steps:
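Tet-on ROR-gamma CHO cells with ROR response element-luciferase reporter; compounds added 2 hr before 1 uM doxycycline induction, then 16 hr at 37 C. Antagonism scored as decreased ONE-Glo luminescence.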

The nature of assay [12]: qHTS assay to identify small molecule agonists of the AP-1 signaling pathway - cell viability counter screen (AID 1159525; calls by dose curve; note: nearly all actives have a fitted effect of over 55% in size; note: potency is the fitted concentration of half-maximal effect). The method in brief: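 ME-180 AP-1-bla, 2500 cells/well, Opti-MEM + 0.5% dialyzed FBS; overnight 37 °C; cpd 15-pt titration, 5 h 37 °C; CellTiter-Glo 30 min RT; luminescence read; normalised to TOAB and DMSO controls.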
A short description of assay [13]: qHTS assay to identify small molecule agonists of the AP-1 signaling pathway (AID 1159526; calls by dose curve).
Assay [14] in a line: qHTS assay to identify small molecule agonists of the RXR signaling pathway - cell viability counter screen (AID 1159529). Note: nearly all actives have a fitted effect of over 50% in size. Note: potency is the fitted concentration of half-maximal effect. An outline of the steps:
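RXR-alpha-UAS-bla HEK 293T cells in medium with 2% charcoal-stripped FBS were pre-incubated 5 hr, then compound-treated 16 hr at 37 C. Viability was read by CellTiter-Glo luminescence in the same wells as the beta-lactamase assay, with tetraoctyl ammonium bromide as positive control.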

Assay [15] concerns the target Bile acid receptor (Homo sapiens) (UniProt Q96RI1). Briefly: qHTS assay to identify small molecule antagonists of the farnesoid-X-receptor (FXR) signaling pathway (AID 743217; active = well fitted inhibition curve with a large enough effect in the signal ratio in the repeat runs, not every such curve was filed as active; the % refers to the signal ratio; note: potency is the fitted concentration of half-maximal effect). An outline of the steps: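 GeneBLAzer FXR-UAS-bla HEK 293T, CDCA-stimulated (50 uM final). Compound treatment 16 h, 37 °C. Detection: beta-lactamase cleavage of B/G FRET substrate, fluorescence.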

Assay [16] has the same target. Put plainly: qHTS assay to identify small molecule agonists of the farnesoid-X-receptor (FXR) signaling pathway (AID 743220; active = well fitted activation curve with a large enough effect in the signal ratio in the repeat runs, not every such curve was filed as active; the % refers to the signal ratio). The method in brief: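 Beta-lactamase reporter under UAS control in GeneBLAzer FXR HEK 293T cells (5000/well) measured with LiveBLAzer FRET substrate after 2 h at room temperature. Compound exposure lasted 16 h at 37C.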
The target of assay [17] is Retinoic acid receptor RXR-alpha (Homo sapiens) (UniProt P19793). Briefly: qHTS assay to identify small molecule agonists of the RXR signaling pathway (AID 1159527; calls by dose curve; note: nearly all actives have a fitted effect of over 35% in size). An outline of the steps: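 GeneBLAzer RXR-alpha-UAS-bla HEK 293T cells in 2% charcoal-stripped FBS medium were exposed to compounds for 16 hr at 37 C in agonist mode. Beta-lactamase reporter read as 460/530 nm FRET ratio after 2 hr substrate loading.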

For assay [18], the target named is Vitamin D3 receptor (Homo sapiens) (UniProt P11473). Briefly: qHTS assay to identify small molecule agonists of the vitamin D receptor (VDR) signaling pathway (AID 743222; calls by dose curve). An outline of the steps: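 In VDR-bla cells, compound-induced beta-lactamase expression is quantified by FRET substrate fluorescence. Treatment lasts 16 h at 37C; substrate develops 2 h at room temperature.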

For assay [19] the target is unchanged. Briefly: qHTS assay to identify small molecule antagonists of the vitamin D receptor (VDR) signaling pathway (AID 743223; active = well fitted inhibition curve with a large enough effect in the signal ratio in the repeat runs, not every such curve was filed as active; the % refers to the signal ratio). An outline of the steps: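 VDR-bla cells were treated with compound plus 3 nM final 1alpha,25-dihydroxyvitamin D3 for 16 h at 37C. Beta-lactamase reporter read by B/G FRET substrate fluorescence after 2 h at room temperature. qHTS format.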

Molecules are shown by their SMILES. Several values for one entry are separate records, joined by “and”; a condition that tells them apart may be missing. Equal entries are not always repeated. Results filed as inconclusive are left out. A structure can be active in one record and inactive in another. Activity calls are given as the source filed them. Unless noted, calls come from the whole dose curve; as a rule, active = well fitted curve in the direction sought with a large enough effect in the repeat runs; inconclusive = weak or mixed curves; inactive = no such curve, though single readings can be large; an effect the other way counts as inactive or inconclusive.

Chain of Peroxisome proliferator-activated receptor delta (Homo sapiens) (Q03181 whole entry, looked up): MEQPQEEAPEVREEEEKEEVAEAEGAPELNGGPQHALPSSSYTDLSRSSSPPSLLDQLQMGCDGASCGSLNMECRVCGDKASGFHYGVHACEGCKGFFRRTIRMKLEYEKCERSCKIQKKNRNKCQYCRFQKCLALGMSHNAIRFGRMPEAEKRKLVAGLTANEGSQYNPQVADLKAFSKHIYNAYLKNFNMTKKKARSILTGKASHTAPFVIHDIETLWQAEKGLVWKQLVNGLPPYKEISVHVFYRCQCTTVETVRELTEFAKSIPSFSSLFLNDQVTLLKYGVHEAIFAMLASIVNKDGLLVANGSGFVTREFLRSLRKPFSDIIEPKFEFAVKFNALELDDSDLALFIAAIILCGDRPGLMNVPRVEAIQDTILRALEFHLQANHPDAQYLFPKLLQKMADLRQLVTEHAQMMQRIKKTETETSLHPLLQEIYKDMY
Chain of Retinoic acid receptor RXR-alpha (Homo sapiens) (P19793 whole entry, looked up): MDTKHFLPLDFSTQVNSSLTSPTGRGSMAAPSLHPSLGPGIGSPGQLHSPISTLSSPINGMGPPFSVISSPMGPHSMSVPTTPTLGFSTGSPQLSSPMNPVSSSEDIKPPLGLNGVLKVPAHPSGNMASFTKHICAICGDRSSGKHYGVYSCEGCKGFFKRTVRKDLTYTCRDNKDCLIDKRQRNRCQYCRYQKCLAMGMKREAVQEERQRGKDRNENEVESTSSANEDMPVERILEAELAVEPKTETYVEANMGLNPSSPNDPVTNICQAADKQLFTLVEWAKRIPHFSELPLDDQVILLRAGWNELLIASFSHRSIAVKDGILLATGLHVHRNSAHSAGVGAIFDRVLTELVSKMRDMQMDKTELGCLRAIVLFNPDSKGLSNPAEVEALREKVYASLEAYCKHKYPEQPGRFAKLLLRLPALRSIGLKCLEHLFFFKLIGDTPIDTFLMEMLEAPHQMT
Chain of Bile acid receptor (Homo sapiens) (Q96RI1 whole entry, looked up): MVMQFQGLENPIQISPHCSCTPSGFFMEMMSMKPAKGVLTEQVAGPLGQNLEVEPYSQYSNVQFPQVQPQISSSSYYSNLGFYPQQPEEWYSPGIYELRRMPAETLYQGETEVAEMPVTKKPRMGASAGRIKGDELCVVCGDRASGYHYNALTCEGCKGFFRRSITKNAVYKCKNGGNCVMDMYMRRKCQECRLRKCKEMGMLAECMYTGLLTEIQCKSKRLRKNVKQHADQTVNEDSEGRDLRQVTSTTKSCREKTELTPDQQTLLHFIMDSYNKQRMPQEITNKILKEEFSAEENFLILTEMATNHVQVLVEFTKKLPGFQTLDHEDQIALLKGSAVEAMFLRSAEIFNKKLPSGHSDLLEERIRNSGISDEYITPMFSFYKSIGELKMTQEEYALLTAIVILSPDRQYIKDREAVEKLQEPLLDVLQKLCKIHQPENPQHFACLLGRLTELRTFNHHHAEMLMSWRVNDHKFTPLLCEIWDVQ
Chain of Vitamin D3 receptor (Homo sapiens) (P11473 whole entry, looked up): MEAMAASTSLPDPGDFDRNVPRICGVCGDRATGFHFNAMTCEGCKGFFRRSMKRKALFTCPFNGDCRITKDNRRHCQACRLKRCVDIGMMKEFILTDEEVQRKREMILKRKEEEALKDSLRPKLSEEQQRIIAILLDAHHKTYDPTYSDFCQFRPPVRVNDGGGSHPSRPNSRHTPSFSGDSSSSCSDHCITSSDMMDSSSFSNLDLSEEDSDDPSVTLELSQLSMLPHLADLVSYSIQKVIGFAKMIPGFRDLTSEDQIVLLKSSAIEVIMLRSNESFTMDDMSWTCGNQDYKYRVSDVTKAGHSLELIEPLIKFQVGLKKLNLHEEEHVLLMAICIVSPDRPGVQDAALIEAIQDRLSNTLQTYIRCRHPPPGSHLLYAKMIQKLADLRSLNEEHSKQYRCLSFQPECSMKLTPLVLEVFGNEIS

On to `c1ccc2n[nH]nc2c1`, for which the Potency result in assay [1], in [3], in assay [4], in assay [5], in [7] and in assay [9] was “inactive” throughout. In addition, the Potency result in assay [10], in [11], in assay [12], in assay [13] and in assay [14] was “inactive” each time. For the same compound, the Potency entry in [2] is “inactive and 38.9 µM (active)”; in assay [6], “inactive and 38.9 µM (active)”. Moreover, the compound was called inactive in assay [8].
For the compound `CN(C)c1ccc2nc3ccc(=[N+](C)C)cc-3sc2c1`, the Potency is 49 µM (active) and inactive in assay [2]; 8.37 µM (active) and 21.9 µM (active) and 8.41 µM (active) in [15]; 21 µM (active) and 49 µM (active) in [5]; 49 µM (active) and 2.98 µM (active) in [6]; “inactive and 21.9 µM (active)” in assay [7]; 16.6 µM (active) and 13.7 µM (active) in [10]. The Potency result in [11] is “inactive and 34.4 µM (active)”; in assay [12], 16.7 µM (active) and 43.6 µM (active). Also, the Potency entry in [4], in assay [16], in assay [9] and in assay [14] was “inactive” throughout. Moreover, the call in assay [8] was inactive.
`O=C(Oc1ccccc1)c1ccccc1O`: the Potency result in assay [2], in assay [4], in assay [5], in assay [6], in [7] and in [9] was “inactive” in each case. Also, the Potency entry in assay [10], in assay [11], in assay [12], in assay [13], in assay [17] and in assay [14] was “inactive” in each case. In addition, the outcome in assay [8] was inactive.
Turning to `O=C1NCC2(CCN(CCc3ccccc3)CC2)O1`, the Potency entry in assay [2], in assay [4], in [5], in assay [6], in assay [9] and in assay [10] was “inactive” throughout. Also, the Potency entry in assay [11], in [12], in assay [13], in [17] and in assay [14] was “inactive” in each case. Further, the compound was called inactive in assay [8].
For the compound `CCCCC/C=C/CC1CC(=O)OC1=O` (stereo unspecified), the Potency result in [2], in assay [4], in assay [5], in [18], in assay [19] and in assay [6] was “inactive” each time. The Potency entry in assay [9], in assay [10], in assay [11], in assay [12], in assay [13] and in assay [17] was “inactive” in each case. Besides, in assay [14], the Potency result is “inactive”. Moreover, the compound was classed as inactive in [8].
As for `CC(C)(C)c1cc(C(C)(C)C)c(O)c(C(C)(C)C)c1`, the Potency entry in assay [1], in assay [2], in [3], in assay [16], in [5] and in assay [7] was “inactive” each time. Moreover, the Potency result in [9], in assay [10], in [11], in [13] and in assay [14] was “inactive” each time. For the same compound, the Potency in [6] is 38.9 µM (active); in [12] it was “inactive and 49 µM (active)”. Further, the result in assay [8] was inactive.
For the compound `CC(=O)O[C@]1(C(C)=O)CC[C@H]2[C@@H]3C[C@H](C)C4=CC(=O)CC[C@]4(C)[C@H]3CC[C@@]21C`, the Potency entry in assay [1], in assay [2], in [3], in assay [15], in assay [4] and in assay [16] was “inactive” throughout. Moreover, the Potency result in [5], in assay [19], in assay [6], in [7], in assay [9] and in [10] was “inactive” in each case. In addition, the Potency result in [12] and in assay [14] was “inactive” throughout. Besides, the compound was classed as inactive in assay [8]. For the same compound, the Potency in assay [11] was 26.6 µM (active).
As to `CNCCC(Oc1ccc(C(F)(F)F)cc1)c1ccccc1` (stereo unspecified), the Potency in assay [2] was 17.2 µM (active) and 21.1 µM (active); in assay [4] it was 21.6 µM (active); in assay [5], 48.4 µM (active); in assay [6], 48.4 µM (active) and inactive; in assay [14], 27.2 µM (active) and 23.9 µM (active). In addition, the Potency entry in assay [18], in assay [9], in assay [10] and in assay [12] was “inactive” in each case. Besides, in assay [8], the compound was classed as inactive.
